GPR151 ag: activates the human receptor GPR151 | Q8TDV0 | PathHunter beta-arrestin GPR151 cells, luminescence | activation, % at 11.2 µM | hit rate 1% among 650,000; in the data active = activation above about 4.9%
MITF inh: blocks human microphthalmia-associated transcription factor; O75030; AlphaScreen MITF homodimerization, bead proximity signal; inhibition, % at 2.6 µM; hit rate 0.91% among 650,000; AID 1259374; in the data active = inhibition above about 50%
FBW7 act: human FBW7 E3 ligase activation, primary screen | hit rate 0.13% among 650,000 | normalized activity (activation), % at 26.1 µM | AlphaScreen FBW7–phospho-cyclin E peptide binding, activator screen; in the data active = normalized activity above about 1.9%;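 also: purified mutant Fbw7 with reduced substrate affinity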
Target sequence (Q969H0 whole entry, looked up): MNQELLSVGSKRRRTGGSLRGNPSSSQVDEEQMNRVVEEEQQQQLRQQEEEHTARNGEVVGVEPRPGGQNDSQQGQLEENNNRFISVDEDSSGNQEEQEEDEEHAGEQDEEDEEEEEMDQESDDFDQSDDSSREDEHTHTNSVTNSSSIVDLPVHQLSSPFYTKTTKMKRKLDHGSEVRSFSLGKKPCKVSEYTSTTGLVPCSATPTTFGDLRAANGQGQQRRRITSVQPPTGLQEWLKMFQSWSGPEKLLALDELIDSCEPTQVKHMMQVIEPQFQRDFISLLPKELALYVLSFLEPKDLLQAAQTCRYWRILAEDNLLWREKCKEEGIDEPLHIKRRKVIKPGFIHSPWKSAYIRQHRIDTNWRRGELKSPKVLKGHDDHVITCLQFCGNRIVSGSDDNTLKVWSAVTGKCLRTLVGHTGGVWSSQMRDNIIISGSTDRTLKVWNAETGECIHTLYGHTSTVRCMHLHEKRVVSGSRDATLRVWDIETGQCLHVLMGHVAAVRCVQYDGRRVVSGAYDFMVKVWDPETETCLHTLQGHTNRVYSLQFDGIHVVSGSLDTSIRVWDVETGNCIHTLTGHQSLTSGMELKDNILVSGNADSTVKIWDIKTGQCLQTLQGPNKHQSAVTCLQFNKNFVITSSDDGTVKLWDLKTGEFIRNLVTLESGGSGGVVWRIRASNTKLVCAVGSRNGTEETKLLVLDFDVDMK
TEAD-YAP inh: TEAD-YAP interaction inhibition; HEK-TIYL cells, TEAD-Gal4/YAP UAS-luciferase luminescence; inhibition, % at 9.12 µM; hit rate 1.4% among 640,000; AID 1259422; in the data active = inhibition above about 32%
Each line names hits and unclear results; the compound was inactive in the other large screens. Rows were chosen to be rich in hits. Some 3.4% of all compounds tested hit in one or more screens of this group.

COc1ccc(CC(=O)NCc2ccco2)cc1	none
COc1ccc(C(=O)Nc2cccc(OC(=O)c3cc(S(=O)(=O)N4CCOCC4)ccc3Cl)c2)cc1	TEAD-YAP inh 55
Cc1cccc(NC(=O)Oc2ccc(C(C)(C)c3ccc(OC(=O)Nc4cccc(C)c4)cc3)cc2)c1	none
COc1cc(C(Nc2ccccn2)c2ccc3ccc(C)nc3c2O)cc(OC)c1O (configuration not stated)	TEAD-YAP inh 33
COc1ccc(-c2nc3ccccc3c(=O)n2-c2nc3ccccc3n2C)cc1	TEAD-YAP inh 88
C/C=C/C(=O)Nc1ccc(-c2ccc(NC(=O)/C=C/C)c(OC)c2)cc1OC	TEAD-YAP inh 60.5
O=C1NC(=O)N(Cc2ccco2)C(=O)/C1=C\c1ccc(-c2ccc(C(=O)O)cc2)o1	MITF inh 51.8
Cc1nnc(N(C(=O)c2cnccn2)c2ccccc2)s1	TEAD-YAP inh 61.7
Cc1ccc(/C=N/NC(=O)COc2ccc(Cl)cc2[N+](=O)[O-])s1	none
N#Cc1ccccc1NC(=O)Cc1ccc(Br)cc1	none
COc1ccc(CN2CCC(O)CC2)c(OC)c1	none
Cc1cc(C)cc(NC(=O)CN2C(=O)C3CCCN3c3ncc(Cl)cc32)c1 (configuration not stated)	none
CCN1/C(=C/c2ccc3ccc(C)cc3[n+]2CC)Sc2cc(OC)ccc21	TEAD-YAP inh 87.5
CNC(=O)C(NC(=O)c1ccccc1)=C1CCCCC1	TEAD-YAP inh 43
CC1CCN(c2ccc3nc4ccccc4c(=O)n3n2)CC1	TEAD-YAP inh 76
CC(C)(C)c1ccc(C(=O)Nc2ccccn2)cc1	TEAD-YAP inh 84
COc1ccccc1N1CCN(C2CCCN(C(=O)CCc3cccnc3)C2)CC1 (configuration not stated)	none
c1ccc(-n2cnc3c(Nc4ccc(N5CCOCC5)cc4)nc(Nc4ccc(-n5ccnc5)cc4)nc32)cc1	TEAD-YAP inh 41
CCCC(C)C(=O)N1CCN(c2ccc(F)cc2)CC1 (configuration not stated)	none
COCCNC(=O)/C(C#N)=C/c1ccc(C)o1	none
NC(=O)c1ccc(-c2cc(C(=O)NCc3ccccc3)ccn2)cc1	none
Cc1noc(C)c1CSc1nc(-c2ccc(F)cc2)cs1	none
COc1cc(/C=C/C(=O)c2ccccc2OC)ccc1OCC#N	TEAD-YAP inh 58
CCCn1c(-c2ccccc2)c(CC)n2c3c(=O)n(C)c(=O)n(C)c3nc12	none
Cc1cc(OCC(O)CNC(C)C)ccc1C(C)C (configuration not stated)	TEAD-YAP inh 51
O=C(CN(C(=O)CCC(=O)Nc1ccccn1)c1ccc(F)cc1)NCCc1ccccc1	none
COc1ccc(C)cc1-n1c(C)cc(/C=C2/C(=N)N3C=C(C)SC3=NC2=O)c1C	TEAD-YAP inh 50.9
CN(C)c1ccc2nc3c(nc2c1)C(=O)c1ccccc1C3=O	none
CC(C)(C)NC(=O)CN(C(=O)C1(C)CC(=O)N=C2C=CC=CN21)C1CCCCC1 (configuration not stated)	none
Clc1ccccc1-c1nc(N2CCOCC2)c2ccccc2n1	FBW7 act 2.6
O=C(O)c1ccn(-c2ccnc(Nc3ccc(N4CCOCC4)cc3)c2)n1	none
CC(C)c1cc(C(=O)Nc2ccc(Cl)cn2)nn1-c1nc2ccccc2s1	TEAD-YAP inh 46
CCCCC(C(=O)Nc1ccc(OC)cc1)N1C(=O)C2C3c4ccccc4C(c4ccccc43)C2C1=O (configuration not stated)	none
O=C(NCc1ccc2c(c1)OCO2)c1ccc2c(=O)n(Cc3ccccc3Cl)c(=S)[nH]c2c1	none
Cc1cccc(NC(=O)c2sc3nc(C)cc(C(F)(F)F)c3c2N)n1	TEAD-YAP inh 48
Cc1ccc2nc(N(CCCn3ccnc3)C(=O)c3ccc(F)cc3)sc2c1	none
Cc1onc(-c2ccccc2)c1C(=O)Nc1ncc([N+](=O)[O-])s1	TEAD-YAP inh 38
CC(=O)Nc1cc2nn(-c3ccccc3)nc2cc1C	TEAD-YAP inh 50
O=C(Cn1c(=O)oc2ccccc21)NCc1ccc(F)cc1	none
Nc1ccc(-c2nc3ccccc3s2)cc1	TEAD-YAP inh 51
COCCNC(=S)N(C)c1ccc(O)cc1	none
CC(=O)N1c2ccccc2NC2=C(C(=O)CCC2)C1c1ccccc1 (configuration not stated)	TEAD-YAP inh 37
O=C(c1ccc2cncc(-c3ccsc3)c2n1)N1CCC(O)CC1	TEAD-YAP inh 61
Cc1ccc(CN2CCN(c3ccccn3)CC2)cc1	none
COc1cc(Nc2nc(Nc3ccc(-n4ccnc4)cc3)nc3c2ncn3-c2ccsc2)cc(OC)c1OC	TEAD-YAP inh 44
CCSCc1nnc(SCC(=O)Nc2ccccc2C)n1CC	none
Cc1cc(/C=C2\Sc3ccccc3N2C)cc(C)[n+]1N(C)C	TEAD-YAP inh 78
O=C(NCc1ccc(F)cc1)Nc1ccc2c(c1)CCCN2C(=O)C1CC1	none
CC1CCC(C(C)C)C(OC(=O)Cn2c(-c3ccccc3)[n+](C)c3ccccc32)C1 (configuration not stated)	TEAD-YAP inh 83
Cc1nc(C)n(-c2ccc(Nc3nccc(-c4ccccc4-c4ccccc4)n3)cc2)n1	none
CCOC(=O)c1ccccc1NS(=O)(=O)c1ccc(OCC)cc1	TEAD-YAP inh 48
CCOC(=O)N1CCc2c(sc3c2C(=O)NC(/C=C\c2ccccc2)N3)C1 (configuration not stated)	TEAD-YAP inh 50.5
Cc1ccc(-c2csc(CC(=O)Nc3ccccc3)n2)cc1	none
COc1ccc(/C=C2\C(=O)N(c3cccc(C(=O)O)c3)N=C2C)cc1OC	none
CC(C)(C)OC(=O)CSc1nc2c(c(-c3cccs3)c1C#N)CCC2	none
COc1ccc(C2(O)CN(c3cc(OC)ccc3OC)C3=[N+]2CCCS3)cc1 (configuration not stated)	none
Fc1ccc2nc(Nc3nc(-c4ccccn4)cs3)sc2c1	TEAD-YAP inh 52
O=[N+]([O-])c1cccc(-c2nnc(-c3cccc(S(=O)(=O)N4CCOCC4)c3)o2)c1	none
O=C(O)c1ccc(-c2cnn(-c3ccccc3)c2)nc1	none
Cc1nn(C)cc1CN1CCc2c(nc(N3CCCC(C)C3)[nH]c2=O)C1 (configuration not stated)	none
CCCNC1=C(N(C(C)=O)c2cccc(F)c2)C(=O)c2ccccc2C1=O	TEAD-YAP inh 93
COc1cc(/C=N/NC(=O)COc2ccc(Cl)cc2Br)ccc1O	none
CN(C)C(=O)n1nnc2ccccc21	TEAD-YAP inh 59
O=C(O)CCCc1nc(-c2ccccc2Cl)no1	none
Cn1cccc1C(=O)NC(=O)COC(=O)c1cc(-c2ccco2)nc2ccccc12	MITF inh 77.2
c1ccc(-c2cc(NCCCN3CCOCC3)nc(-c3ccccn3)n2)nc1	MITF inh 116.9, TEAD-YAP inh 64.2

Bioassay records: PubChem, The Scripps Research Institute Molecular Screening Center
